Records with an inconclusive call do not appear. Calls of active or inactive are those of the source. Calls follow the shape of the dose curve; as a rule, active = well fitted cell-killing curve with a large enough effect; inconclusive = small, poorly fitted or top-dose-only effect; inactive = no such curve, though single readings can be large or run the other way.
Assay: qHTS of pediatric cancer cell lines to identify multiple opportunities for drug repurposing: Primary screen for SK-N-SH cells (AID 1347098); also: nearly all actives have a fitted effect of over 65% in size
Conditions: SK-N-SH viability, CellTiter-Glo luminescence, 48 h; series mostly up to 57 µM
Excerpt: Drug repurposing or repositioning has been offered as a strategy for drug development in oncology programs. This approach has special potential for childhood cancers and other rare or orphan diseases, where the expected return on new drug development has been a disincentive to pharmaceuticals.
In this project we exploit the poly-pharmacology of drugs to discover new indications via phenotypic screening of a panel of 19 well-characterized cell lines derived from solid tumors seen in children and adolescents. The goal is to identify approved drugs with previously unrecognized anticancer properties that has the potential to reveal new mechanisms and biological processes involved in carcinogenesis or drug resistance. We employed a titration-based paradigm (quantitative high-throughput screening or qHTS), where all compounds were tested at multiple concentrations for their effect on cell viability. Concentration-response curves (CRCs) were derived directly from the primary screen, and both potency and efficacy values were used to identify compounds with robust bioactivity profiles. We screened the NIH Chemical Genomics Center (NCGC) Pharmaceutical Collection (NPC) and Mechanism Interrogation Plate (MIPE) small molecule collections of approved and investigational compounds against these cell lines; and measured metabolically active cells after 48 hours of compound treatment as a proxy for cell viability.
Assay Submitter: Nathalia J. Martinez, National Center for Advancing Translational Sciences, National Institutes of Health, Rockville, MD, USA; email: natalia.martinez@nih.gov
[1] Shen, M et al. Quantitative high-throughput phenotypic screening of pediatric cancer cell lines identifies multiple opportunities for drug repurposing. Oncotarget 2017 Dec 19;9(4):4758-4772. PMID 29435139.
The cells were obtained from University of North Carolina (UNC), Pediatric Preclinical Testing Program (PPT), and Coriell Institute (CI).
qHTS cell viability assay:
Cells were assayed in growth media at a density of 500-1,000 cells/well. Five microliters of cells were dispensed into 1,536-well, white, solid-bottom, TC-treated plates (Greiner Bio One) using a multidrop dispenser and incubated at 37 degrees C, 5% CO2, under a humidified atmosphere for 5 hours. Twenty-three nanoliters of compounds and controls (neutral control DMSO or positive control bortezomib at final concentration of 2.3 µM) were subsequently transferred by Kalypsys pintool. For primary screens, the MIPE collection was tested at 11-point dilutions (final concentrations range from 0.78 nM to 46 µM) and the NPC collection at 8-point dilutions (final concentrations range from 0.59 nM to 46 µM). Compounds tested in follow-up screens were assayed at 11-point dilutions. Cells were incubated for 48 hours, followed by addition of 3 µL of CellTiter-Glo (Promega). After a 15 min incubation at room temperature, samples were analyzed for luminescence intensity using a ViewLux High-throughput CCD imager equipped with clear filters.
Potency is read from the fitted curve at half-maximal effect.

SMILES | Potency
COCCn1c2c([n+](Cc3cnccn3)c1C)C(=O)c1ccccc1C2=O | 0.482 µM (active)
C[C@H]1C[C@@H]2[C@@H]([C@@H](O)C[C@@]3(C)[C@H]2CC[C@]3(O)C(=O)CO)[C@@]2(C)C=CC(=O)C=C12 | inactive
CCN(CC)CCCCNc1ncc2cc(-c3cc(OC)cc(OC)c3)c(NC(=O)NC(C)(C)C)nc2n1 | 6.81 µM (active)
CCCCCN(CCC12CC3CC(CC(C3)C1)C2)C(=O)NCCCc1ccncc1 | inactive
CC(C)c1cc(-c2n[nH]c(=O)n2-c2ccc3c(ccn3C)c2)c(O)cc1O | 0.242 µM (active)
CC(O)C1C(=O)N2C(C(=O)O)=C(SC3CNC(C(=O)N(C)C)C3)C(C)C12 (stereo not given) | inactive
Cc1cc(Nc2cc(CN3CCOCC3)c3nc(C)c(Cc4ccc(Cl)cc4F)n3n2)n[nH]1 | 6.81 µM (active)
C1=CCOCc2cc(ccc2OCCN2CCCC2)Nc2nccc(n2)-c2cccc(c2)OCC1 | 7.64 µM (active)
C=CC(=O)N1CCC[C@@H](n2nc(-c3ccc(Oc4ccccc4)cc3)c3c(N)ncnc32)C1 | 12.1 µM (active)
Cn1c2ccccc2c2c3c(c4c5ccccc5n(CCC#N)c4c21)CNC3=O | 5.41 µM (active)
CC1COC2(CCN(c3nc(=O)c4cc(C(F)(F)F)cc([N+](=O)[O-])c4s3)CC2)O1 (stereo not given) | inactive
O=C(CCCCCCC(=O)Nc1ccc([C@H]2O[C@@H](CSc3nc(-c4ccccc4)c(-c4ccccc4)o3)C[C@@H](c3ccc(CO)cc3)O2)cc1)NO | 27.1 µM (active)
CCN(CC)CCNC(=O)c1ccc2nc(-c3ccccc3)c(-c3ccc(CN4CCC(n5c(=O)[nH]c6ccccc65)CC4)cc3)nc2c1 | 27.1 µM (active)
O=C(Cc1ccc(-c2ccc(OCCN3CCOCC3)cc2)cn1)NCc1ccccc1 | 6.81 µM (active)
O=C(Nc1cn[nH]c1-c1nc2ccc(CN3CCOCC3)cc2[nH]1)NC1CC1 | 0.242 µM (active)
CNC(=O)CN1CCC(Oc2cc3c(Nc4cccc(Cl)c4F)ncnc3cc2OC)CC1 | 0.0607 µM (active)
COc1cc2c(Oc3ccc(-c4cnc(Nc5ccc(F)cc5)n(C)c4=O)cc3F)ccnc2cc1OCCCN1CCOCC1 | 15.2 µM (active)
Cc1ccc(C(=O)Nc2cccc(C(F)(F)F)c2)cc1-c1ccc2nc(NCCN3CCOCC3)ncc2c1 | 9.61 µM (active)
CCCCCCCCCC(=O)N[C@@H](Cc1c[nH]c2ccccc12)C(=O)N[C@H](CC(N)=O)C(=O)N[C@@H](CC(=O)O)C(=O)N[C@@H]1C(=O)NCC(=O)N[C@@H](CCCN)C(=O)N[C@@H](CC(=O)O)C(=O)N[C@H](C)C(=O)N[C@@H](CC(=O)O)C(=O)NCC(=O)N[C@H](CO)C(=O)N[C@@H]([C@@H](C)CC(=O)O)C(=O)N[C@@H](CC(=O)c2ccccc2N)C(=O)O[C@@H]1C | inactive
CC(C)(C)OC(=O)Nc1ccc(-c2cc(C(=O)NCCCCCCC(=O)NO)no2)cc1 | 6.81 µM (active)

SMILES | Potency
O=C(O)CO.[NH2-].[NH2-].[Pt+2] | inactive
CC(C)[C@H](C(=O)Nc1ccc(C(=O)NO)cc1)c1ccccc1 | 2.41 µM (active)
C[C@@H](Oc1cc(-n2cnc3ccc(CN4CCN(C)CC4)cc32)sc1C(N)=O)c1ccccc1C(F)(F)F | 0.108 µM (active)
C1Cc2[nH]nc(-c3nn[nH]n3)c2C1 | inactive
O=C(NC1CCNCC1)c1[nH]ncc1NC(=O)c1c(Cl)cccc1Cl | 1.71 µM (active)
NC1(Cc2ccc(Cl)cc2)CCN(c2ncnc3[nH]ccc23)CC1 | 27.1 µM (active)
CN(C)CC=CC(=O)Nc1cc2c(Nc3ccc(F)c(Cl)c3)ncnc2cc1O[C@H]1CCOC1 | 24.1 µM (active)
Cc1[nH]nc2ccc(-c3cncc(OC[C@@H](N)Cc4ccccc4)c3)cc12 | 1.52 µM (active)
CC(C)c1noc(N2CCC(COc3ccc(-c4ccc(S(C)(=O)=O)cc4)nc3)CC2)n1 | inactive
COc1cc2c(cc1-c1c(C)noc1C)ncc1[nH]c(=O)n([C@H](C)c3ccccn3)c12 | 21.5 µM (active)
O=C(O)CCCc1c[nH]c2ccccc12 | inactive
Nc1ccc(C(=O)c2cc3c(ccc4ccccc43)[nH]2)cc1 | 7.64 µM (active)
COc1cc(C(=O)N2CCC(N3CCN(C)CC3)CC2)ccc1Nc1ncc2c(n1)N(C)c1ccccc1C(=O)N2C | 21.5 µM (active)
Cc1ccc(C(=O)Nc2ccc(CN3CCN(C)CC3)c(C(F)(F)F)c2)cc1C#Cc1cnc2cccnn12 | 6.07 µM (active)
COc1cc2c(Oc3ccc4[nH]c(C)cc4c3F)ncnc2cc1OCCCN1CCCC1 | 7.64 µM (active)
Cc1ccc(S(=O)(=O)Nc2cc(Cl)ccc2C(=O)Nc2nc(-c3ccccc3)cs2)cc1 | inactive
CC(=O)c1c(C)c2cnc(Nc3ccc(N4CCNCC4)cn3)nc2n(C2CCCC2)c1=O | 24.1 µM (active)
CCN1CCN(Cc2ccc(-c3cc4c(N[C@H](C)c5ccccc5)ncnc4[nH]3)cc2)CC1 | 21.5 µM (active)
C[C@]1(CO)CN(c2cc(C(=O)Nc3ccc4c(c3)-c3c(c(C(N)=O)nn3-c3ccc(F)cc3)CC4)c(Cl)cn2)C[C@@]1(C)CO | 19.2 µM (active)
CCCCc1nc2cc(C=CC(=O)NO)ccc2n1CCN(CC)CC | 3.41 µM (active)

Reference: PubChem BioAssay (NCATS)
